Hits are enriched below; roughly 11% of the tested compounds scored in any of these assays.
AMA1 RON2 block: inhibitors of Plasmodium falciparum AMA1-RON2 interaction; AlphaScreen AMA1-biotinylated RON2 peptide binding; Potency, µM (doses to about 58.2 µM), inactives show at the top dose activity change, negative = inhibition, most hits filed as inhibitors; actives 0.2% (n = 360,000); AID 720542;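 also: 0% = vehicle wells and -100% = peptide control; nearly all actives have a fitted effect of over 45% in size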
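AMA1 (3D7) with his tag at 25 nM final met compounds first, then biotinylated RON2 peptide at 25 nM; detection used donor plus acceptor beads, 10 µg/mL apiece, read by AlphaScreen after 30 min at room temperature.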
Pf growth 96h: inhibits malaria parasite growth, 96 h; actives 6.9% (n = 320,000); AID 504834; P. falciparum luciferase reporter growth, 96 h; Potency, µM (titrated, usually from 28.7 µM), without a hit: at the top dose activity change, negative = inhibition, hits mostly inhibitors
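P. falciparum expressing integrated firefly luciferase grown in erythrocytes (2% hematocrit, 0.05% parasitemia final) with compounds for 96 hours at 37 C, 5% CO2. Growth inhibition read as loss of luminescence after adding luciferase detection reagent.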
Pf growth 48h: P. falciparum growth inhibition at 48 hours (one generation) | Potency, µM (highest dose often 28.7 µM), inactives show top-dose activity change, negative = inhibition, hits mostly inhibitors | actives 5.9% (n = 310,000) | P. falciparum luciferase growth in erythrocytes, 48 h
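Luminescence readout; reporter = integrated firefly luciferase in P. falciparum. RBC culture at 2% hematocrit, 0.1% parasitemia final, 37 C/5% CO2; decreased signal taken as growth inhibition.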
HCV inhibitor: HCV inhibition. Huh7.5.1 HCVcc-Cre infection, luciferase reporter, 44 h. Potency, µM (titrated, usually from 41.8 µM), for the others: at the top dose activity change, negative = inhibition, most hits filed as inhibitors. actives 3.4% (n = 340,000). AID 651820
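Infectious HCV cell culture screen: compound-treated cells (1,000/well, pre-plated 4 h) are infected with HCVcc-Cre at roughly 0.5 moi and grown 44 h. Infection is quantified by luciferase signal after 15 min substrate incubation at room temperature.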
An asterisk follows results filed as active; ! = a repeat was not active; [ ] = dose if it differs, or a comment. Calls follow the shape of the dose curve; as a rule, active = well fitted curve in the direction sought with a large enough effect; inconclusive = small, poorly fitted or top-dose-only effect, or another doubt; inactive = no such curve, though single readings can be large; an effect the other way counts as inactive or inconclusive. Unless noted, % is scaled to controls: 0 for no effect and ±100 for the full control effect; potency is read from the fitted curve at half-maximal effect.

Results for Cc1cccc(OCC(O)Cn2c(=N)n(Cc3ccccc3)c3ccccc32)c1 (stereo unspecified) ?
AMA1 RON2 block: -15.0%; Pf growth 96h: 5.22µM*; Pf growth 48h: 5.86µM*; HCV inhibitor: inconclusive

Results for O=C(CN1c2cccc3cccc(c23)S1(=O)=O)Nc1ccc(F)c(F)c1F ?
AMA1 RON2 block: 3.0%; HCV inhibitor: inconclusive

How did COc1ccc(C(=O)NC(Oc2ccccc2)C(Cl)(Cl)Cl)cc1 (stereo unspecified) do in these assays?
AMA1 RON2 block: 4.1%; Pf growth 96h: inconclusive; Pf growth 48h: 64.2%; HCV inhibitor: 10.0%

How did Cc1ccc(CNS(=O)(=O)c2ccc3c(c2)OCCO3)cc1 do in these assays?
AMA1 RON2 block: 0.0%; Pf growth 96h: 18.0%; Pf growth 48h: -8.0%; HCV inhibitor: -12.9%

Results for O=C(Nc1cccnc1)Nc1ccc(Br)cc1Cl ?
AMA1 RON2 block: 8.5%; Pf growth 48h: inconclusive; HCV inhibitor: 11.2µM*

What do the screens show for `C/C(CCN1CCc2nc(-c3ccccc3)c(-c3ccccc3)cc2C1)=N\O[C@@H](C)c1cn([C@H](CO)Cc2ccccc2)nn1`?
Pf growth 96h: 13.1µM*; Pf growth 48h: inconclusive; HCV inhibitor: -13.4%[8.37 µM]

What do the screens show for `CNc1ccc(Cl)cc1S(=O)(=O)c1ccccc1[N+](=O)[O-]`?
AMA1 RON2 block: -24.8%

How did C[C@@H]1CN([C@H](C)CO)C(=O)CCCn2nncc2CO[C@@H]1CN(C)S(=O)(=O)c1ccc2ccccc2c1 do in these assays?
AMA1 RON2 block: 0.0%

Results for CCOc1ccc(C(C)=O)cc1Cn1c(=O)oc2ccccc21 ?
AMA1 RON2 block: -6.0%; Pf growth 96h: -2.7%; Pf growth 48h: -10.5%; HCV inhibitor: -10.4%

Results for O=C1COc2ccc(S(=O)(=O)CCC(=O)N3CCN(c4cccc(Cl)c4)CC3)cc2N1 ?
AMA1 RON2 block: 0.0%; Pf growth 96h: 32.4%; Pf growth 48h: -13.5%; HCV inhibitor: 19.2%

How did CC(=NNC(=S)N1CCN(c2ccccn2)CC1)c1nccs1 do in these assays?
AMA1 RON2 block: -59.7%; HCV inhibitor: 1.26µM*

Results for CCN(CC)S(=O)(=O)c1cc(C(=O)Nc2cc(Cl)ccc2N2CCN(C)CC2)ccc1Cl ?
AMA1 RON2 block: 1.3%; Pf growth 96h: 2.62µM*; HCV inhibitor: 6.3%

How did c1ccc2c(c1)nc(N1CCCCC1)c1ccccc12 do in these assays?
AMA1 RON2 block: 23.5%; Pf growth 96h: 47.6%; Pf growth 48h: 33.6%; HCV inhibitor: inconclusive

What do the screens show for `CC(C)(C)OC(=O)N1CCC[C@H]1C(=O)N/N=C/c1ccc2nccnc2c1`?
AMA1 RON2 block: -3.6%; Pf growth 96h: -30.7%; Pf growth 48h: inconclusive; HCV inhibitor: -3.2%

Results for O=c1c2ccccc2nc(-c2ccccc2)n1Cc1ccc(Cl)cc1 ?
AMA1 RON2 block: -2.2%; Pf growth 48h: 5.4%; HCV inhibitor: -6.2%

What do the screens show for `CSc1n[nH]c(NC(C)=O)n1`?
AMA1 RON2 block: 6.2%; Pf growth 96h: 8.2%; Pf growth 48h: 1.17µM*; HCV inhibitor: 22.3%

Results for Cn1c(SCC(=O)Nc2cccc3ccccc23)nc(O)cc1=O ?
AMA1 RON2 block: 3.0%; Pf growth 96h: inconclusive; Pf growth 48h: 10.4µM*; HCV inhibitor: 8.7%

What do the screens show for `Nc1nc(-c2ccc3c(c2)NC(=O)CO3)cs1`?
AMA1 RON2 block: -7.6%; Pf growth 48h: 19.4%; HCV inhibitor: inconclusive

How did N=c1n(Cc2ccccc2)c2ccccc2n1CC(O)COc1ccc(Cl)cc1Cl (stereo unspecified) do in these assays?
AMA1 RON2 block: -4.8%; Pf growth 96h: 0.0%; Pf growth 48h: inconclusive; HCV inhibitor: 11.2µM*

Results for CC(C)C(NC(=O)OCc1ccccc1)C(=O)NC1CCCCC1 (stereo unspecified) ?
AMA1 RON2 block: 4.3%; Pf growth 96h: 16.2%; Pf growth 48h: 14.5%; HCV inhibitor: 14.5%
